# In PubChem BioAssay (NCI):
# The panel holds about 79,000 compounds, 15% with a hit somewhere; the sample as a whole holds those more often. Values without a mark were called inactive. The source made the active and inactive calls. No stated cut-off is given here; in the data, active means growth inhibition above about 70%; inactive means the rest.
# Test: NCI Yeast Anticancer Drug Screen. Data for the mec2-1 strain (AID 157)
# Conditions: S. cerevisiae mec2-1 strain, at 50.0 µM, active compounds read high
# Description: Growth inhibition of yeast strains with defined genetic alterations is measured as a screen for potential anti-cancer activity. Selected strains with alterations in DNA damage repair or cell cycle control were exposed to compounds and growth inhibition was measured relative to vehicle treated controls. The strain used in this assay is mec2-1
row,Compound,growth inhibition
1,O=C(O)c1[nH]ncc1[N+](=O)[O-],-4.85%
2,CCn1c(SCC(=O)N/N=C/c2ccccc2)nc2ccccc2c1=O,6.95%
3,COc1ccc(C=Nc2c(O)ccc3ccccc23)cc1OC,-11.6%
4,CCN(CC)CCN(C)C(=O)C(=O)c1ccccc1,-0.85%
5,CN(C)C(=O)c1ccc[n+](CC(=O)NCc2ccccc2)c1,-7.35%
6,CN(c1ccccc1)c1nc(Cl)c(Cl)c(Cl)n1,-11.5%
7,COc1ccc(C(=O)C(CN(C)C)CN(C)C)cc1OC,9.55%
8,CC1(C)OC(=O)N=C1c1ccc(Br)cc1,-25.6%
9,Cc1c(CCC(C)C)oc2cc3oc(CCC(C)C)c(C)c3cc12,2.2%
10,N#Cc1ccccc1C#N,-5%
11,C=CC[N+](CCO)(CCO)CCCCCCCCCCCCCCCCCC,99% (active)
12,SC1CCCN(Cc2ccccc2)C1 (stereo not given),4.9%
13,C(=N\c1oc(-c2ccccc2)nc1SCc1ccccc1)/c1ccccc1,11.2%
14,CC(=O)OCC1OC(n2nnc3c(=O)n(C)c(=O)[nH]c32)C(OC(C)=O)C(OC(C)=O)C1OC(C)=O (stereo not given),16.1%
15,NC(=O)NNc1ccccc1,6.2%
16,CCCCCCCCCCCCCCCCCC(=O)OC(C(O)C=O)C(O)C(O)CO (stereo not given),16.3%
17,C[C@]12CCC3c4ccc(OC(=O)c5ccccc5)cc4CC[C@H]3C1CC[C@@H]2OC(=O)C12OC1CCC2=O (stereo not given in full),-35.5%
18,Cc1c(C)c2cc3c(=O)c(CCl)coc3c(C)c2oc1=O,1.15%
19,Cc1ccc2c(c1)CCC(=O)O2,0%
20,O=c1[nH]c(=O)n(C2OC(COP(=O)(O)OP(=O)(O)OC3OC(CO)C(O)C(O)C3O)C(O)C2O)cc1F (stereo not given),3.65%

row,Compound,growth inhibition
1,O=C1C(c2ccccc2)C(c2ccccc2)C(c2ccccc2)C1c1ccccc1 (stereo not given),1.05%
2,COc1cc(O)c2c(c1)C(=O)C1=C(C2=O)C(O)C[C@@](C)(O)C1 (stereo not given in full),90.2% (active)
3,CCCCCCCCCCCCCCCCCN(C)C(=O)OCC,-62.5%
4,CC(C(=O)O)N(CCC#N)CCC#N (stereo not given),-6.05%
5,NCCCc1ccc2c(c1)OCO2,6.45%
6,CC1CCCCNC1=S (stereo not given),19.6%
7,Cc1nnnn1-c1ccc([N+](=O)[O-])cc1,8.35%
8,O=c1c2c(nc3n1CCC3)OC(c1ccccc1)C2 (stereo not given),4.3%
9,CN(N=Nc1ccc(C#N)cc1)C(C)(C)C,-5.3%
10,O=C1c2ccccc2C(=O)N1Cc1ccc(CN2C(=O)c3ccccc3C2=O)cc1,-3.75%
11,CCCCC(CC)OC(=O)Cc1ccccc1 (stereo not given),-4.25%
12,CC(=O)OCC1OC(n2cnc3c(N)ncnc32)C(O)C1O (stereo not given),-6.45%
13,CC(C)(C)c1cc(-c2cc(C(C)(C)C)n(-c3ccccc3)n2)nn1-c1ccccc1,-26.9%
14,COc1cc(=O)cc2n(c1=O)CCC2,-5.05%
15,[Br][Pt+2][Br].[NH-]c1ccc(F)cc1.[NH-]c1ccc(F)cc1,9.2%
16,O=[N+]([O-])c1ccc(C2CC(c3ccccc3)=NN2c2ccccc2)cc1 (stereo not given),-8.85%
17,O=C(OCc1ccccc1CN1CCOCC1)c1ccc(Cl)cc1,68.5%
18,CCOC(=O)N1CCN(P(=O)(c2ccccc2)N2CCN(C(=O)OCC)CC2)CC1,-28.4%
19,CC(C)Cc1cccc(C(C)C)c1NC(=O)CCC(=O)N/N=C1\C(=N/NC(=O)CCC(=O)Nc2c(C(C)C)cccc2C(C)C)C(c2ccc3c(c2)OCO3)Oc2ccccc21 (stereo not given),-21.6%
20,CC(Br)C(=O)n1c2ccccc2c2ccccc21 (stereo not given),9.8%
